This passage reports outcome and Potency results from PubChem BioAssay (Tox21).

Values joined by “and” are separate entries in the source; they are usually repeats but may differ in a detail not shown here. Identical values can stand only once. Results filed as inconclusive are left out. Where a structure was tested more than once in an assay, its records may differ in their call. Active and inactive are the calls of the source. Unless noted, the call rests on the fitted dose curve; in most records, active means well fitted curve in the direction sought with a large enough effect in the repeat runs; inconclusive means weak or mixed curves; inactive means no such curve, though single readings can be large; an effect the other way counts as inactive or inconclusive.

Test [1] is described as follows: qHTS assay to identify small molecule agonists of the NFkB signaling pathway (AID 1159509; active means well fitted curve in the direction sought with a large enough effect in the signal ratio in the repeat runs, not every such curve was filed as active; the % refers to the signal ratio; further: series mostly up to about 61 µM). In outline:
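NFkB-bla ME-180 cells carry a beta-lactamase reporter under an NF-kB response element. They were plated overnight, then exposed to compounds for 5 h at 37 C. Read-out is LiveBLAzer FRET after 1.5 hr at room temperature (405 nm excitation; 460/530 nm emission).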

A short description of test [2]: qHTS assay to identify small molecule agonists of the NFkB signaling pathway - cell viability counter screen (AID 1159515; calls by dose curve; further: series mostly up to about 61 µM; nearly all actives have a fitted effect of over 55% in size). Put shortly:
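NFkB-bla ME-180 cells, 2,000/well, were plated overnight at 37 C, 5% CO2, then exposed to compounds in DMSO for 5 hr. After the bla FRET read, CellTiter-Glo was added to the same wells; luminescence was read after 30 min at room temperature.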

The nature of test [3]: qHTS assay to identify small molecule agonists of the endoplasmic reticulum stress response signaling pathway - cell viability counter screen (AID 1159517; calls by dose curve; further: series mostly up to about 61 µM; nearly all actives have a fitted effect of over 50% in size). Put shortly: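 ESRE-bla HeLa cells, 1,500 per well, seeded overnight then treated with compounds for 5 hr at 37 C. After the beta-lactamase read, viability in the same wells is measured by CellTiter-Glo luminescence after 30 min at room temperature.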

Test [4] can be described thus: qHTS assay to identify small molecule antagonists of the retinoid-related orphan receptor gamma (ROR-gamma) signaling pathway - cell viability counter screen (AID 1159520). Further: nearly all actives have a fitted effect of over 50% in size. Further: potency means the concentration at half of the fitted maximal effect. In outline: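 Tet-on ROR gamma CHO cells were given compounds for 2 hr, then doxycycline hyclate at 1 uM final, and incubated 16 hr at 37 C. Viability was measured as ATP content by CellTiter-Glo luminescence.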

In test [5] the target is Nuclear receptor ROR-gamma (Homo sapiens) (UniProt P51449). Briefly: qHTS assay to identify small molecule antagonists of the retinoid-related orphan receptor gamma (ROR-gamma) signaling pathway (AID 1159521; further: nearly all actives have a fitted effect of over 50% in size; further: potency means the concentration at half of the fitted maximal effect). In outline:
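Luminescence readout (ONE-Glo, 30 min RT) after 16 h doxycycline induction; loss of signal scored as antagonism. CHO cells with TET-inducible RORγ and RORE-LUC reporter; compounds added 2 h before 1 uM final doxycycline.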

Test [6] is described as follows: qHTS assay to identify small molecule agonists of the AP-1 signaling pathway - cell viability counter screen (AID 1159525; calls by dose curve; further: nearly all actives have a fitted effect of over 55% in size; further: potency means the concentration at half of the fitted maximal effect). Put shortly: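 AP-1-bla ME-180 cells in Opti-MEM with 0.5% dialyzed FBS, compound exposure 5 h at 37 C in 15-point titration. Viability read in the same wells as ATP content by CellTiter-Glo luminescence, normalised to tetra-n-octylammonium bromide and DMSO controls.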

Test [7] is described as follows: qHTS assay to identify small molecule agonists of the AP-1 signaling pathway (AID 1159526; calls by dose curve).
The nature of test [8]: qHTS assay to identify small molecule antagonists of the retinoid acid receptor (RAR) signaling pathway - cell viability counter screen (AID 1159551). Further: nearly all actives have a fitted effect of over 35% in size. Further: potency means the concentration at half of the fitted maximal effect. In outline: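 C3RL4 cells were seeded overnight at 37 C, then treated with compounds plus 1 uM (final) retinol for 6 h at 37 C. Viability was read as ATP by CellTiter-Glo luminescence after 30 min at room temperature.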
A short description of test [9]: qHTS assay to identify small molecule antagonists of the retinoic acid receptor (RAR) signaling pathway (AID 1159552; further: nearly all actives have a fitted effect of over 50% in size; further: potency means the concentration at half of the fitted maximal effect). In outline: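 Luminescence from a RARE luciferase reporter in C3RL4 cells served as read-out. Cells received compounds together with 1 uM final retinol and incubated 6 hr at 37 C before detection reagent was added for 30 min at room temperature.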

The nature of test [10]: qHTS assay to identify small molecule antagonists of the estrogen related receptor (ERR) signaling pathway (AID 1224819). Put shortly: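 ERR reporter cells were plated at 2,000 cells/well and left 6 h at 37 C/5% CO2 before pin-tool transfer of compounds in DMSO. After 18 h at 37 C, One-Glo was added and luminescence was read 30 min later at room temperature.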
The nature of test [11]: qHTS assay to identify small molecule agonists of the estrogen related receptor (ERR) signaling pathway (AID 1224820). Put shortly: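 ERR reporter cell line (from NTP), 2,000 cells/well, incubated 6 h before compound addition, then 18 h at 37 C. Luminescence measured 30 min after One-Glo reagent at room temperature.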
Test [12] deals with estrogen-related receptor alpha (ERRalpha) with PGC-1alpha coactivator, human. The test can be described thus: qHTS assay to identify small molecule antagonists of the estrogen related receptor signaling pathway with the pleiotropic PPARgamma coactivator (PGC) (AID 1224821; calls by dose curve). Put shortly: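 PGC/ERR reporter cell line, plated 6 h before compound addition, then exposed 18 h at 37 °C. Luciferase activity read by luminescence 30 min after One-Glo addition; decrease indicates antagonism.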

Test [13] can be described thus: qHTS assay to identify small molecule agonists of the estrogen related receptor signaling pathway with the pleiotropic PPARgamma coactivator (PGC) (AID 1224823). In outline: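 PGC/ERR reporter cells seeded 6 h, then exposed to compounds (23 nL in DMSO) for 18 h at 37 C. One-Glo luciferase luminescence read after 30 min at room temperature.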
A short description of test [14]: qHTS assay to identify small molecule antagonists of the estrogen related receptor (ERR) signaling pathway from Tox21 library - cell viability counter screen (AID 1224834). Further: nearly all actives have a fitted effect of over 30% in size. Further: potency means the concentration at half of the fitted maximal effect. Put shortly:
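ERR reporter cells were plated 6 h before compound addition, then exposed to test compounds in DMSO for 17.5 h at 37 C. Viability was read as CellTiter-Fluor fluorescence after a 30-minute incubation at 37 C.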

Test [15] in a line: qHTS assay to identify small molecule agonists of the endoplasmic reticulum stress response signaling pathway (AID 1159516; active means well fitted activation curve with a large enough effect in the signal ratio in the repeat runs, not every such curve was filed as active; the % refers to the signal ratio). Put shortly: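 CellSensor ESRE-bla HeLa cells, carrying a beta-lactamase reporter driven by the ER stress response element, were plated overnight and exposed to compounds for 5 hr at 37 C. Reporter activity was read as FRET substrate fluorescence after 2 hr at room temperature.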

The target in test [16] is Retinoic acid receptor RXR-alpha (Homo sapiens) (UniProt P19793). Briefly: qHTS assay to identify small molecule agonists of the RXR signaling pathway (AID 1159527; calls by dose curve; further: nearly all actives have a fitted effect of over 35% in size). Put shortly: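 Agonist mode; 9-cis retinoic acid positive control. HEK 293T UAS-bla reporter cells, 2% charcoal-stripped FBS, 16 hr compound exposure at 37 C/5% CO2. LiveBLAzer B/G FRET substrate 2 hr RT; ex 405, em 460/530 nm.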
Chain of Retinoic acid receptor RXR-alpha (Homo sapiens) (P19793 whole entry, looked up): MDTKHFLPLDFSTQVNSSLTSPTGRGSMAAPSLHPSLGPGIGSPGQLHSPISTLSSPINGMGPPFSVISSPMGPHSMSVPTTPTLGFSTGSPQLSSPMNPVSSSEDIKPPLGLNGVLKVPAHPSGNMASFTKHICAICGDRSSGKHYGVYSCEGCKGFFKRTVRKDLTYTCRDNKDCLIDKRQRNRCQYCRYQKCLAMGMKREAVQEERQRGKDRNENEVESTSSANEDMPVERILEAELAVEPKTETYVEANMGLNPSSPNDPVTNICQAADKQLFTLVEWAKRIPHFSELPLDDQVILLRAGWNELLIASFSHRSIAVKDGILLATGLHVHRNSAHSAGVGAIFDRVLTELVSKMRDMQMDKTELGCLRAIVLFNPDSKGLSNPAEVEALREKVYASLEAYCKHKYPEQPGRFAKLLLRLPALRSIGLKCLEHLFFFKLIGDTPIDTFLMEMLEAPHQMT

Test [17] is described as follows: qHTS assay to identify small molecule agonists of the RXR signaling pathway - cell viability counter screen (AID 1159529). Put shortly:
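Luminescence from CellTiter-Glo (30 min, RT) measured viability in the same wells as the beta-lactamase reporter readout. Cells: GeneBLAzer RXR-alpha HEK 293T, 2% charcoal-stripped FBS. Compound exposure 16 hr, 37 C.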

Test [18] is described as follows: qHTS assay to identify small molecule agonists of the retinoic acid receptor (RAR) signaling pathway (AID 1159553). Further: potency means the concentration at half of the fitted maximal effect. Put shortly:
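C3RL4 cells carrying a RARE luciferase reporter were plated overnight at 37 C, then exposed to compounds in DMSO for 6 hr at 37 C and 5% CO2. Luminescence was read 30 min after luciferase reagent addition at room temperature.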

As to `Nc1ncn([C@@H]2O[C@H](CO)[C@@H](O)[C@H]2O)c(=O)n1`, the compound was called inactive in test [1], in [7], in test [11] and in [13]. Further, the Potency entry in test [2], in test [3], in test [6] and in test [8] was “inactive” each time. The Potency in test [4] was 3.44 µM (active) and 4.22 µM (active); in [5], 1.72 µM (active) and 3.35 µM (active); in test [9], 27.3 µM (active) and 29.8 µM (active); in test [10], 0.619 µM (active); in [12] it was 3.1 µM (active); in [14], 2.17 µM (active) and 3.76 µM (active).
`CCCCOCCOCCOCCO`: the outcome in test [1] and in test [7] was inactive. Further, the Potency result in [2], in test [15], in test [4], in test [5], in [6] and in test [16] was “inactive” throughout. The Potency entry in [17], in test [8], in test [9] and in test [14] was “inactive” in each case.
With `C#C[C@]1(O)CC[C@H]2[C@@H]3CCC4=Cc5oncc5C[C@]4(C)[C@H]3CC[C@@]21C`, the call in [1] and in [7] was inactive. For the same compound, the Potency result in [15], in [3], in test [4] and in test [8] was “inactive” throughout. The Potency in test [5] was 17.2 µM (active) and 16.8 µM (active); in test [6], 54.9 µM (active) and inactive; in [14], 30.6 µM (active) and 26.6 µM (active).
With `c1ccc2sc(SSN3CCOCC3)nc2c1`, the compound was classed as inactive in test [1]. Besides, the Potency entry in test [2], in [3], in [6], in test [18] and in test [14] was “inactive” in each case. In addition, the Potency in [4] is 27.3 µM (active); in test [5], 19.3 µM (active) and 54.5 µM (active); in [8], 61 µM (active).
In the case of `O=C(Nc1ccc(Cl)cc1)Nc1ccc(Cl)c(Cl)c1`, in test [1], the compound was classed as inactive. The Potency result in test [2], in test [15], in [3], in test [6] and in test [9] was “inactive” in each case. Also, the Potency in test [4] is 17.1 µM (active); in test [5], 17.2 µM (active); in test [18], 3.06 µM (active) and 3.35 µM (active); in [14], 12.1 µM (active) and 6.86 µM (active) and 18.8 µM (active).
Turning to `OCCO`, the call in [1] and in test [7] was inactive. The Potency result in [2], in [15], in test [3], in test [4], in [6] and in test [16] was “inactive” in each case. For the same compound, the Potency result in test [8], in test [9] and in test [18] was “inactive” in each case.
Take `COc1cccc2c1C(=O)c1c(O)c3c(c(O)c1C2=O)C[C@@](O)(C(=O)CO)C[C@@H]3O[C@H]1C[C@H](N)[C@H](O)[C@H](C)O1`: the compound was called inactive in test [1] and in test [7]. The Potency result in test [2], in [3], in test [5], in test [6], in test [8] and in test [18] was “inactive” throughout. Besides, the Potency entry was “inactive and 26.6 µM (active)” in test [4]; 3.85 µM (active) in test [9]; 2.17 µM (active) and 6.68 µM (active) in test [14].
On to `CCOC(=O)C(C#N)=C(c1ccccc1)c1ccccc1`, for which the compound was classed as inactive in test [1] and in test [7]. Also, the Potency result in test [2], in [15], in test [3], in test [4], in [6] and in [17] was “inactive” in each case. Also, the Potency entry in test [8], in test [9], in test [18] and in test [14] was “inactive” in each case.
